Measured values as given in PubChem BioAssay (EPA / NIEHS).
Inconclusive results are not listed. Active and inactive are the calls of the source. Rule for the calls: active = hit-call score of the fitted dose curve at least 0.9, where 1 is the maximum; inconclusive = response in the unintended direction; inactive = score below 0.9.

Legend:
[1] = target: human Peroxisome Proliferator-activated Receptor alpha (PPARa), PPARA (gene 5465) (UniProt Q07869); test: ATG_PPARa_TRANS: Attagene TRANS-FACTORIAL HepG2 Assay for human Peroxisome Proliferator-activated Receptor alpha (PPARa) (AID 2283001);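 for AC50: potency for gain of reporter signal over DMSO so agonist or activator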
Outline: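 Transfected HepG2 cells treated with test chemical for 24 h. RNA isolated, reverse-transcribed with oligo(dT), PCR-amplified, FAM-labelled and HpaI-digested. Fragments sized by capillary electrophoresis; gain-of-signal fit relative to DMSO.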

[2] = target: human Peroxisome Proliferator-activated Receptor delta (PPARd), PPARD (gene 5467) (UniProt Q03181); test: ATG_PPARd_TRANS: Attagene TRANS-FACTORIAL HepG2 Assay for human Peroxisome Proliferator-activated Receptor delta (PPARd) (AID 2283002)
Outline: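 Transient HepG2 transfection (multiple GAL4-UAS RTUs, chimeric receptor-Gal4); 24 h dosing; total RNA → oligo(dT) RT → PCR → 6-FAM primer extension → HpaI cut → CE. Positive direction vs DMSO.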

[3] = target: Nuclear receptor subfamily 1 group I member 2 (Homo sapiens) (UniProt O75469); test: ATG_PXR_TRANS: Attagene TRANS-FACTORIAL HepG2 Assay for human Pregnane X Receptor (PXR) (AID 2283008)
Outline: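 Transactivation by exogenous PXR–GAL4 fusion measured as reporter transcript induction after 24 h compound treatment of transfected human HepG2 cells. Read-out via RT-PCR and capillary electrophoresis of labelled fragments, fitted upward relative to DMSO.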

[4] = target: Peroxisome proliferator-activated receptor gamma (Homo sapiens) (UniProt P37231); test: ATG_PPARg_TRANS: Attagene TRANS-FACTORIAL HepG2 Assay for human Peroxisome Proliferator-activated Receptor-gamma (PPARg) (AID 2283007)
Outline: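 Chimeric NR-Gal4 transactivation is measured in transiently transfected HepG2 cells by reporter mRNA induction at 24 h. Detection uses RT-PCR with fluorescent labelling and capillary electrophoresis; DMSO defines baseline.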

[5] = target: Retinoic acid receptor alpha (Homo sapiens) (UniProt P10276); test: ATG_RARa_TRANS: Attagene TRANS-FACTORIAL HepG2 Assay for human Retinoic Acid Receptor alpha (RARa) (AID 2283005)
Outline: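 Reporter transcripts, measured by RT-PCR with fluorescent labeling and capillary electrophoresis after 24 h dosing, reflect activity of an exogenous human RARa–GAL4 fusion in transiently transfected HepG2. Fitted for increase relative to DMSO.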

[6] = target: human Retinoic Acid Receptor gamma (RARg), RARG (gene 5916) (UniProt P13631); test: ATG_RARg_TRANS: Attagene TRANS-FACTORIAL HepG2 Assay for human Retinoic Acid Receptor gamma (RARg) (AID 2283009)
Outline: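 Readout: reporter transcript levels via RT-PCR, 6-FAM primer-extension labelling, HpaI digestion and capillary electrophoresis. Cells: HepG2 carrying transfected RARg-GAL4 chimera plus UAS reporter set. Dosing 24 h; DMSO negative control.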

[7] = target: human Retinoic Acid Receptor beta (RARb), RARB (gene 5915) (UniProt P10826); test: ATG_RARb_TRANS: Attagene TRANS-FACTORIAL HepG2 Assay for human Retinoic Acid Receptor beta (AID 2283004)
Outline: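 Fluorescent capillary-electrophoresis detection of GAL4-UAS reporter mRNA defines the endpoint, with induction over DMSO-treated wells scored as activity. Transiently transfected human hepatoma HepG2 cells expressing exogenous NR–Gal4 proteins are exposed to test chemicals for 24 h.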

Sequence of human Peroxisome Proliferator-activated Receptor delta (PPARd), PPARD (gene 5467) (Q03181 whole entry, looked up, the tested form may be a part): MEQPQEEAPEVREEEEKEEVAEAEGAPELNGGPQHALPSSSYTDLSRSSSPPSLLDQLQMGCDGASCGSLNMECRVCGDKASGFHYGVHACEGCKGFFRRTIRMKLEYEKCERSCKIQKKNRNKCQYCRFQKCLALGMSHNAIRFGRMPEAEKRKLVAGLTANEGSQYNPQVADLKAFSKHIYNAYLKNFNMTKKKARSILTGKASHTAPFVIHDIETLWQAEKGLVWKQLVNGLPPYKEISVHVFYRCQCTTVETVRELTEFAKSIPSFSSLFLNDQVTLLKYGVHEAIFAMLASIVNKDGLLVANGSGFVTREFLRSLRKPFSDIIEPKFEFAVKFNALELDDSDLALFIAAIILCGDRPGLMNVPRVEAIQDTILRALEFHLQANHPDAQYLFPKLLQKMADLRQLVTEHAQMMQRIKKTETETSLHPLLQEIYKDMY
Sequence of human Retinoic Acid Receptor gamma (RARg), RARG (gene 5916) (P13631 whole entry, looked up, the tested form may be a part): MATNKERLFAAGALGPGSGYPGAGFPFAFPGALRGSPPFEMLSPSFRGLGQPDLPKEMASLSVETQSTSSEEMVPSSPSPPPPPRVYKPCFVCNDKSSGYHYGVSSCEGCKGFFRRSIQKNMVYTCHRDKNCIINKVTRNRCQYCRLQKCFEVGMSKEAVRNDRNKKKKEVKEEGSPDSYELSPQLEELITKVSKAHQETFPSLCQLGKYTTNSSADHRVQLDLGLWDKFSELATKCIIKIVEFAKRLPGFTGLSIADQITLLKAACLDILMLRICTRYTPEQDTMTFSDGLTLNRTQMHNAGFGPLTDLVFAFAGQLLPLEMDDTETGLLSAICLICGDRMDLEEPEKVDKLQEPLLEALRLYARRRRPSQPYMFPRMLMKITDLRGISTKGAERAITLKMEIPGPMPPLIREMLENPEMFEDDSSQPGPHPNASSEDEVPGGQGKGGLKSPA
Sequence of Nuclear receptor subfamily 1 group I member 2 (Homo sapiens) (O75469 whole entry, looked up, the tested form may be a part): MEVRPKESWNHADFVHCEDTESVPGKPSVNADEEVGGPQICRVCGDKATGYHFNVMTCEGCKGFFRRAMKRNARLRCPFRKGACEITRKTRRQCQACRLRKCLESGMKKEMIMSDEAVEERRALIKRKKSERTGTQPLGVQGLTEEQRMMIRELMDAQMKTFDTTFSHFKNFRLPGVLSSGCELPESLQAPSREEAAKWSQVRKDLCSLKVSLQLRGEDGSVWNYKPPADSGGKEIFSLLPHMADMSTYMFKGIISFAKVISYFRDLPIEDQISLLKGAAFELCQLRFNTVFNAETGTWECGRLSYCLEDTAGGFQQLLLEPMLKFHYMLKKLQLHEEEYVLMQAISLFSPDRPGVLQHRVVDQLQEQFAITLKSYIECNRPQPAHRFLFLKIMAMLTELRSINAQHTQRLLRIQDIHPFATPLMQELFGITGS
Sequence of human Retinoic Acid Receptor beta (RARb), RARB (gene 5915) (P10826 whole entry, looked up, the tested form may be a part): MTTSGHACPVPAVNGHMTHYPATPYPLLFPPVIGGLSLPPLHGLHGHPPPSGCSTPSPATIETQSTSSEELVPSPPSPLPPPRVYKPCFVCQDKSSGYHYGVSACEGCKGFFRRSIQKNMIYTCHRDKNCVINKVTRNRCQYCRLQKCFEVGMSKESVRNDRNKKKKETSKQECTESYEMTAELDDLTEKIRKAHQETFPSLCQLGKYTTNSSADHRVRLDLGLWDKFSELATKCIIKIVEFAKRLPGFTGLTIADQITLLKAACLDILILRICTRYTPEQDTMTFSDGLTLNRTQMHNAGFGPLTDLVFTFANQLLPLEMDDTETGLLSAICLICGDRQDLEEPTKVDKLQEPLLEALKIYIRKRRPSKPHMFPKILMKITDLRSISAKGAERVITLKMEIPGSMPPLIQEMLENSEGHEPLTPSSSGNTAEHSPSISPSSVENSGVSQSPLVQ
Sequence of human Peroxisome Proliferator-activated Receptor alpha (PPARa), PPARA (gene 5465) (Q07869 whole entry, looked up, the tested form may be a part): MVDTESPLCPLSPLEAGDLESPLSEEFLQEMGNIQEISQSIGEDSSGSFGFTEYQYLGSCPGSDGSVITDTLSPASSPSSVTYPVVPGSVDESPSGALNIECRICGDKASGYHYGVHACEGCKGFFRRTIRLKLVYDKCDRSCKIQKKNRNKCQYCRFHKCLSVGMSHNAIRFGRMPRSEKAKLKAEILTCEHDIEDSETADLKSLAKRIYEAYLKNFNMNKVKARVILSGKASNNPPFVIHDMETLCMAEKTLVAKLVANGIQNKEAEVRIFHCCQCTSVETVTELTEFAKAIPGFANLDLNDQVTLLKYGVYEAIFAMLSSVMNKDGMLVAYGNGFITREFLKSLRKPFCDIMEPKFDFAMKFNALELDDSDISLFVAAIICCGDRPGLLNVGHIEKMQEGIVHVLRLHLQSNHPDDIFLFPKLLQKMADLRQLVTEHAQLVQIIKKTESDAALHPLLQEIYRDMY
Sequence of Retinoic acid receptor alpha (Homo sapiens) (P10276 whole entry, looked up, the tested form may be a part): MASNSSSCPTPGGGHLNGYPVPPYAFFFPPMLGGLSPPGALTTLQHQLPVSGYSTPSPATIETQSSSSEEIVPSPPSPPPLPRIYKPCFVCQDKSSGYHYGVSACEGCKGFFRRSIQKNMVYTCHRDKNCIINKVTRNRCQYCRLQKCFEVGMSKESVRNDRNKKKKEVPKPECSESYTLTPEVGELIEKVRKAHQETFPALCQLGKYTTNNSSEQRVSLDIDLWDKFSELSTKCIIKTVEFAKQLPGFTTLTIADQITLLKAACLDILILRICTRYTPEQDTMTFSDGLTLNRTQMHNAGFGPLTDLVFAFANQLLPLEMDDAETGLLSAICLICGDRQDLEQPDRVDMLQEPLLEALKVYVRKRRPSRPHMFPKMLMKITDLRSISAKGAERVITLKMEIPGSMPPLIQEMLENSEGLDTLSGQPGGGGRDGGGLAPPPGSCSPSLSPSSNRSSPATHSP
Sequence of Peroxisome proliferator-activated receptor gamma (Homo sapiens) (P37231 whole entry, looked up, the tested form may be a part): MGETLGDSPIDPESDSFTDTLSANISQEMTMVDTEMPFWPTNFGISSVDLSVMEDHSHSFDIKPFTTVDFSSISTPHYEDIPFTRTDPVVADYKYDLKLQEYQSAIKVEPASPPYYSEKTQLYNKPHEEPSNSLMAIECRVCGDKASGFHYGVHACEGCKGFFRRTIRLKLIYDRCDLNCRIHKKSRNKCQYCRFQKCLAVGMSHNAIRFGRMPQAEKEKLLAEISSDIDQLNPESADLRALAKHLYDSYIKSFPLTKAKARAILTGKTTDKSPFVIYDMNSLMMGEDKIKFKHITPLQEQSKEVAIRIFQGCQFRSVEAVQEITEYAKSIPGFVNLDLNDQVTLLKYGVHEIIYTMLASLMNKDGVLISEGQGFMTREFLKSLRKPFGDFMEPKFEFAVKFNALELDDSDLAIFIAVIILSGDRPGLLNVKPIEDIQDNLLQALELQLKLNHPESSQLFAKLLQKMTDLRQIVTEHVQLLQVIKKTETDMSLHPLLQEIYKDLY

In the case of O=C(O)CC(C(=O)O)S(=O)(=O)O (stereo not drawn), the outcome [1] is reported as “inactive”, the outcome [2] is reported as “inactive” and the outcome [3] is reported as “inactive”.

With C=CCOC(=O)c1ccc(C(=O)OCC=C)c(C(=O)OCC=C)c1 the AC50 [1] was 8.92 µM (active), the outcome [2] was “inactive” and the AC50 [4] was 27.7 µM (active). For the same compound, the outcome [3] was “inactive”.

With O=c1c(O)c(-c2ccc(O)cc2O)oc2cc(O)cc(O)c12 the outcome [1] was “inactive”, the outcome [2] was “inactive” and the outcome [5] was “inactive”. For the same compound, the outcome [4] was “inactive” and the outcome [3] was “inactive”.

For Cc1c[nH]c(=O)[nH]c1=O, the outcome [1] was “inactive”, the outcome [2] was “inactive” and the outcome [5] was “inactive”. The outcome [3] was “inactive” and the outcome [6] was “inactive”.

For CCCC1CCCC(=O)O1 (stereo not drawn), the outcome [1] was “inactive”, the outcome [2] was “inactive” and the AC50 [4] was 23.4 µM (active).

CCC1COC(=O)O1 (stereo not drawn) was tested, and the outcome [1] was “inactive”, the outcome [2] was “inactive” and the outcome [7] was “inactive”. The outcome [4] was “inactive” and the outcome [3] was “inactive”.

In the case of CC(C)CC(=O)OCc1ccccc1, the outcome [1] is reported as “inactive”, the outcome [2] is reported as “inactive” and the outcome [4] is reported as “inactive”. For the same compound, the outcome [3] was “inactive”.

With C=CCCCCCCCCO the outcome [1] was “inactive”, the outcome [2] was “inactive” and the outcome [4] was “inactive”. For the same compound, the outcome [3] was “inactive”.

For CCOC(=O)OC(=O)OCC, the outcome [2] was “inactive”.

With Cc1ccc(S(=O)(=O)N=C=O)cc1 the outcome [2] was “inactive” and the outcome [4] was “inactive”.

For OCCCc1ccccc1, the outcome [2] was “inactive”, the outcome [5] was “inactive” and the outcome [4] was “inactive”. The outcome [6] was “inactive”.

In the case of CC(C)(C)C1CCC(=O)CC1, the outcome [2] is reported as “inactive”, the outcome [3] is reported as “inactive” and the outcome [6] is reported as “inactive”.

COc1cc(O)c(C(=O)c2ccccc2)cc1S(=O)(=O)O was tested, and the outcome [2] was “inactive” and the outcome [4] was “inactive”.

With CCCCc1ccc(Cl)cc1 the outcome [2] was “inactive”, the outcome [4] was “inactive” and the outcome [3] was “inactive”.

In the case of CCCCCCCCCCCCCc1ccccc1, the outcome [2] is reported as “inactive” and the outcome [4] is reported as “inactive”.

N#Cc1ccc(C(c2ccc(C#N)cc2)n2cncn2)cc1 was tested, and the outcome [2] was “inactive”, the outcome [4] was “inactive” and the outcome [3] was “inactive”. The outcome [6] was “inactive”.

With CCCCC(CC)COS(=O)(=O)O (stereo not drawn) the outcome [2] was “inactive” and the outcome [3] was “inactive”.

CC(C=O)c1ccccc1 (stereo not drawn) was tested, and the outcome [2] was “inactive”, the outcome [4] was “inactive” and the AC50 [3] was 5.82 µM (active).

COc1nccnc1CC(C)C was tested, and the outcome [2] was “inactive”, the outcome [7] was “inactive” and the outcome [3] was “inactive”. The outcome [6] was “inactive”.

For Cc1noc(NS(=O)(=O)c2ccc(N)cc2)c1C, the outcome [7] was “inactive” and the outcome [5] was “inactive”.

For O=C(O)CCCC(=O)O, the outcome [2] was “inactive”, the outcome [4] was “inactive” and the outcome [3] was “inactive”.
